Columns and labels:
Assay in all cases: log2 ratio of Biotin-Ahx-Ub-VS probe labelling (fragment/DMSO); higher = less target engagement (more negative = stronger competition), active = hit call of the paper (q ≤ 0.05, log2 ratio ≤ -1)
Details in all cases: compound concentration: 200 uM; treatment time: 3 h
USP34 = USP34 (UniProt Q70CQ2)
In short: (§1)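 HEK293T lysate (495 µg per sample, in Tris/CHAPS/IGEPAL buffer with protease inhibitors) was exposed in triplicate for 3 h to fragment at 200 µM or to vehicle, then to Biotin-Ahx-Ub-VS at 0.5 µM final for 1 h. Labelled DUBs were enriched on NeutrAvidin, digested with LysC and trypsin, and analysed by diaPASEF LC-MS/MS. Spectronaut label-free quantities were normalised to the global median, and values are average log2 ratios of fragment over vehicle from an unpaired t-test. Only proteins with ≥2 unique peptides were used.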

USP36 = target: T1, USP36 (UniProt Q9P275)
T1 sequence (whole entry): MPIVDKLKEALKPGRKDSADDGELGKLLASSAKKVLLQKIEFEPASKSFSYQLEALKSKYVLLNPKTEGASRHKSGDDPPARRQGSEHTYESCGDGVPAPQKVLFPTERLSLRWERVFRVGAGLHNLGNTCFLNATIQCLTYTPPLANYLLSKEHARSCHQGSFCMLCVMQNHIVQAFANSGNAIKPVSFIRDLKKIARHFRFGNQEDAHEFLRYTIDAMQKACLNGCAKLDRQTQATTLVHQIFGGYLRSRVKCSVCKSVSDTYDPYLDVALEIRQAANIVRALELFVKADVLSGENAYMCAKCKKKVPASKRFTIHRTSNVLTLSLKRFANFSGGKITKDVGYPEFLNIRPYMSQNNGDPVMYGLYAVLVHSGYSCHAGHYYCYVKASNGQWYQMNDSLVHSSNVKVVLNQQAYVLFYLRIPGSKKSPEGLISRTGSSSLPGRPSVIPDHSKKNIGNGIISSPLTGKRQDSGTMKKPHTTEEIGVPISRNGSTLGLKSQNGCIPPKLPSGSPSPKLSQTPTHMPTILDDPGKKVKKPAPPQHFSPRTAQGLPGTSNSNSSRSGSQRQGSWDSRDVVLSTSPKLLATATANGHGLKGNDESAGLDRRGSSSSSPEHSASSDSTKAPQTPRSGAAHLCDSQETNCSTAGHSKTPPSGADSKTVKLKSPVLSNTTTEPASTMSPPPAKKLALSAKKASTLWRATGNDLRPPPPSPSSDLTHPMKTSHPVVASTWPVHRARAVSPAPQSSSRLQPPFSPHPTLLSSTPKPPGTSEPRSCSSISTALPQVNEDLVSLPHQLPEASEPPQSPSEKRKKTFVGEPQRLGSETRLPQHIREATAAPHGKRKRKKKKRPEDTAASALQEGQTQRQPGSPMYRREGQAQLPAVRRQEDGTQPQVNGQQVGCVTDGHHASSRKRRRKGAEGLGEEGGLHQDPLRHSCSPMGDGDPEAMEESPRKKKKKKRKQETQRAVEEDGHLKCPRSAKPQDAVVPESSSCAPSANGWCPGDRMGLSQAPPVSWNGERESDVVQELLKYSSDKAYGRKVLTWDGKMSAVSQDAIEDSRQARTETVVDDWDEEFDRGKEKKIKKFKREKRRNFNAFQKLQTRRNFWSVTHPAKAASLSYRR
In short: as §1

USP38 = target: T2, USP38 (UniProt Q8NB14)
T2 sequence (whole entry): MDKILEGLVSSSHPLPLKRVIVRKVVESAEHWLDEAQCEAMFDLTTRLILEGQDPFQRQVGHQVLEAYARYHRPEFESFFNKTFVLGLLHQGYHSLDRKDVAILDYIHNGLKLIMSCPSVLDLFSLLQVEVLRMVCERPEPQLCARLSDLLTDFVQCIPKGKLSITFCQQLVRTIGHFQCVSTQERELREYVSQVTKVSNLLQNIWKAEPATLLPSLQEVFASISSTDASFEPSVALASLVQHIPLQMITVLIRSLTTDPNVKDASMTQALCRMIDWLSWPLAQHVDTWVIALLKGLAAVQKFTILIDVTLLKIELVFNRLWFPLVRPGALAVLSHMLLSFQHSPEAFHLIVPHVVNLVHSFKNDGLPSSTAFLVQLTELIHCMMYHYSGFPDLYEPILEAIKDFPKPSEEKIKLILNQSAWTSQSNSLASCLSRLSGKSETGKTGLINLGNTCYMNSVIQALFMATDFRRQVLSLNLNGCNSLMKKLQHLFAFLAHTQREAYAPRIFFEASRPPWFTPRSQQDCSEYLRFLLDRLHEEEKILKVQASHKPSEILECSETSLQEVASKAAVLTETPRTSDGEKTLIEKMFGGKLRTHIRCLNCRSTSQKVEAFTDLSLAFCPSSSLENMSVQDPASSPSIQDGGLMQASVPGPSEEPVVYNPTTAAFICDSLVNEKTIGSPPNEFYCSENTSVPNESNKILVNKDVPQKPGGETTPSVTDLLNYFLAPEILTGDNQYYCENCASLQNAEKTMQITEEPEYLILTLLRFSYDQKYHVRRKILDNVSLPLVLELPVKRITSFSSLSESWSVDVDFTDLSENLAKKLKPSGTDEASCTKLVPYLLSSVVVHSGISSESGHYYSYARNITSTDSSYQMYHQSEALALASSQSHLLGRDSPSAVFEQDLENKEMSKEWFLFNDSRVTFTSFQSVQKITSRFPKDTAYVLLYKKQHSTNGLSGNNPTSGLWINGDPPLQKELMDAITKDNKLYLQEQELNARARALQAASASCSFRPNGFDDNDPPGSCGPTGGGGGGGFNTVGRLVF
In short: as §1

USP39 = target: T3, USP39 (UniProt Q53GS9)
T3 sequence (whole entry): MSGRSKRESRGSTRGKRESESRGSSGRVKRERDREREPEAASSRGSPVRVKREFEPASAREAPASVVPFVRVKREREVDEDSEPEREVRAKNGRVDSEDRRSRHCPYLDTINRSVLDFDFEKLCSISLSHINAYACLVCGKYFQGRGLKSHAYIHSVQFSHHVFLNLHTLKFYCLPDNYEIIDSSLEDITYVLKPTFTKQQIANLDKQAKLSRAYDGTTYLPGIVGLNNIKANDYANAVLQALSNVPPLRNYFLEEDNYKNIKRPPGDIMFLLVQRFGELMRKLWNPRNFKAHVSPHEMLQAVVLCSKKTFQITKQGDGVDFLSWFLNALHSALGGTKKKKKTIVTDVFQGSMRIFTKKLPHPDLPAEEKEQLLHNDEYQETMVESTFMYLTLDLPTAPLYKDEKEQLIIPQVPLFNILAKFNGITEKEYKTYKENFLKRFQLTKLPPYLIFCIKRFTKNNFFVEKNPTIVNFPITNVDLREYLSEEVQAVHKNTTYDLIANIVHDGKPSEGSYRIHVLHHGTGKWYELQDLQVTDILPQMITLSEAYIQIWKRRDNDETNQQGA
In short: as §1

USP4 = target: T4, USP4 (UniProt Q13107)
T4 sequence (whole entry): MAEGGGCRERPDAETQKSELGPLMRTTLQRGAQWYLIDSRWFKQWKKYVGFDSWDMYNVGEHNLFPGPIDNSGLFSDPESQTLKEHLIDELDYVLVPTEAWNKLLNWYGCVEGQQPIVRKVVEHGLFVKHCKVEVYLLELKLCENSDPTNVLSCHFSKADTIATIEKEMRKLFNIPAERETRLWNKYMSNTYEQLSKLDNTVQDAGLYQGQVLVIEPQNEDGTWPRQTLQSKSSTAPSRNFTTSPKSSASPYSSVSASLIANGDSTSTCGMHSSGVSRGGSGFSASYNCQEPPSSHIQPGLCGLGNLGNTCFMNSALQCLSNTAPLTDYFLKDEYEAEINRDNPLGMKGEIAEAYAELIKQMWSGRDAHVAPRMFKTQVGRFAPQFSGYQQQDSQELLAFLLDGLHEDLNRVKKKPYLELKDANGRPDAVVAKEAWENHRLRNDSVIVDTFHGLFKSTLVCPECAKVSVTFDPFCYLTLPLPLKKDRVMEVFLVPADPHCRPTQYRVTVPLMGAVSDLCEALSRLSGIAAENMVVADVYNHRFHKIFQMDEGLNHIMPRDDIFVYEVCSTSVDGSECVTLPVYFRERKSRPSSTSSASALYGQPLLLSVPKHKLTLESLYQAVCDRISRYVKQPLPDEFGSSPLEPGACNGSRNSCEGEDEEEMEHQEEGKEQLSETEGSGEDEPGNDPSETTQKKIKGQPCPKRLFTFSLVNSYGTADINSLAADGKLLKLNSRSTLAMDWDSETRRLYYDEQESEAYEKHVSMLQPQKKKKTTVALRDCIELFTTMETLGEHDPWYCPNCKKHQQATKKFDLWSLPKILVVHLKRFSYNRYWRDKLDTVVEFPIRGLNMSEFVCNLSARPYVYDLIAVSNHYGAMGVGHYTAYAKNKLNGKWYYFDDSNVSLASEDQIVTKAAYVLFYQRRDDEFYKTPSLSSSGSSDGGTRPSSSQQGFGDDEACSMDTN
In short: as §1

Measured: log2 ratio of Biotin-Ahx-Ub-VS probe labelling

Sequence of USP34 (Q70CQ2 whole entry, the tested form may be a part): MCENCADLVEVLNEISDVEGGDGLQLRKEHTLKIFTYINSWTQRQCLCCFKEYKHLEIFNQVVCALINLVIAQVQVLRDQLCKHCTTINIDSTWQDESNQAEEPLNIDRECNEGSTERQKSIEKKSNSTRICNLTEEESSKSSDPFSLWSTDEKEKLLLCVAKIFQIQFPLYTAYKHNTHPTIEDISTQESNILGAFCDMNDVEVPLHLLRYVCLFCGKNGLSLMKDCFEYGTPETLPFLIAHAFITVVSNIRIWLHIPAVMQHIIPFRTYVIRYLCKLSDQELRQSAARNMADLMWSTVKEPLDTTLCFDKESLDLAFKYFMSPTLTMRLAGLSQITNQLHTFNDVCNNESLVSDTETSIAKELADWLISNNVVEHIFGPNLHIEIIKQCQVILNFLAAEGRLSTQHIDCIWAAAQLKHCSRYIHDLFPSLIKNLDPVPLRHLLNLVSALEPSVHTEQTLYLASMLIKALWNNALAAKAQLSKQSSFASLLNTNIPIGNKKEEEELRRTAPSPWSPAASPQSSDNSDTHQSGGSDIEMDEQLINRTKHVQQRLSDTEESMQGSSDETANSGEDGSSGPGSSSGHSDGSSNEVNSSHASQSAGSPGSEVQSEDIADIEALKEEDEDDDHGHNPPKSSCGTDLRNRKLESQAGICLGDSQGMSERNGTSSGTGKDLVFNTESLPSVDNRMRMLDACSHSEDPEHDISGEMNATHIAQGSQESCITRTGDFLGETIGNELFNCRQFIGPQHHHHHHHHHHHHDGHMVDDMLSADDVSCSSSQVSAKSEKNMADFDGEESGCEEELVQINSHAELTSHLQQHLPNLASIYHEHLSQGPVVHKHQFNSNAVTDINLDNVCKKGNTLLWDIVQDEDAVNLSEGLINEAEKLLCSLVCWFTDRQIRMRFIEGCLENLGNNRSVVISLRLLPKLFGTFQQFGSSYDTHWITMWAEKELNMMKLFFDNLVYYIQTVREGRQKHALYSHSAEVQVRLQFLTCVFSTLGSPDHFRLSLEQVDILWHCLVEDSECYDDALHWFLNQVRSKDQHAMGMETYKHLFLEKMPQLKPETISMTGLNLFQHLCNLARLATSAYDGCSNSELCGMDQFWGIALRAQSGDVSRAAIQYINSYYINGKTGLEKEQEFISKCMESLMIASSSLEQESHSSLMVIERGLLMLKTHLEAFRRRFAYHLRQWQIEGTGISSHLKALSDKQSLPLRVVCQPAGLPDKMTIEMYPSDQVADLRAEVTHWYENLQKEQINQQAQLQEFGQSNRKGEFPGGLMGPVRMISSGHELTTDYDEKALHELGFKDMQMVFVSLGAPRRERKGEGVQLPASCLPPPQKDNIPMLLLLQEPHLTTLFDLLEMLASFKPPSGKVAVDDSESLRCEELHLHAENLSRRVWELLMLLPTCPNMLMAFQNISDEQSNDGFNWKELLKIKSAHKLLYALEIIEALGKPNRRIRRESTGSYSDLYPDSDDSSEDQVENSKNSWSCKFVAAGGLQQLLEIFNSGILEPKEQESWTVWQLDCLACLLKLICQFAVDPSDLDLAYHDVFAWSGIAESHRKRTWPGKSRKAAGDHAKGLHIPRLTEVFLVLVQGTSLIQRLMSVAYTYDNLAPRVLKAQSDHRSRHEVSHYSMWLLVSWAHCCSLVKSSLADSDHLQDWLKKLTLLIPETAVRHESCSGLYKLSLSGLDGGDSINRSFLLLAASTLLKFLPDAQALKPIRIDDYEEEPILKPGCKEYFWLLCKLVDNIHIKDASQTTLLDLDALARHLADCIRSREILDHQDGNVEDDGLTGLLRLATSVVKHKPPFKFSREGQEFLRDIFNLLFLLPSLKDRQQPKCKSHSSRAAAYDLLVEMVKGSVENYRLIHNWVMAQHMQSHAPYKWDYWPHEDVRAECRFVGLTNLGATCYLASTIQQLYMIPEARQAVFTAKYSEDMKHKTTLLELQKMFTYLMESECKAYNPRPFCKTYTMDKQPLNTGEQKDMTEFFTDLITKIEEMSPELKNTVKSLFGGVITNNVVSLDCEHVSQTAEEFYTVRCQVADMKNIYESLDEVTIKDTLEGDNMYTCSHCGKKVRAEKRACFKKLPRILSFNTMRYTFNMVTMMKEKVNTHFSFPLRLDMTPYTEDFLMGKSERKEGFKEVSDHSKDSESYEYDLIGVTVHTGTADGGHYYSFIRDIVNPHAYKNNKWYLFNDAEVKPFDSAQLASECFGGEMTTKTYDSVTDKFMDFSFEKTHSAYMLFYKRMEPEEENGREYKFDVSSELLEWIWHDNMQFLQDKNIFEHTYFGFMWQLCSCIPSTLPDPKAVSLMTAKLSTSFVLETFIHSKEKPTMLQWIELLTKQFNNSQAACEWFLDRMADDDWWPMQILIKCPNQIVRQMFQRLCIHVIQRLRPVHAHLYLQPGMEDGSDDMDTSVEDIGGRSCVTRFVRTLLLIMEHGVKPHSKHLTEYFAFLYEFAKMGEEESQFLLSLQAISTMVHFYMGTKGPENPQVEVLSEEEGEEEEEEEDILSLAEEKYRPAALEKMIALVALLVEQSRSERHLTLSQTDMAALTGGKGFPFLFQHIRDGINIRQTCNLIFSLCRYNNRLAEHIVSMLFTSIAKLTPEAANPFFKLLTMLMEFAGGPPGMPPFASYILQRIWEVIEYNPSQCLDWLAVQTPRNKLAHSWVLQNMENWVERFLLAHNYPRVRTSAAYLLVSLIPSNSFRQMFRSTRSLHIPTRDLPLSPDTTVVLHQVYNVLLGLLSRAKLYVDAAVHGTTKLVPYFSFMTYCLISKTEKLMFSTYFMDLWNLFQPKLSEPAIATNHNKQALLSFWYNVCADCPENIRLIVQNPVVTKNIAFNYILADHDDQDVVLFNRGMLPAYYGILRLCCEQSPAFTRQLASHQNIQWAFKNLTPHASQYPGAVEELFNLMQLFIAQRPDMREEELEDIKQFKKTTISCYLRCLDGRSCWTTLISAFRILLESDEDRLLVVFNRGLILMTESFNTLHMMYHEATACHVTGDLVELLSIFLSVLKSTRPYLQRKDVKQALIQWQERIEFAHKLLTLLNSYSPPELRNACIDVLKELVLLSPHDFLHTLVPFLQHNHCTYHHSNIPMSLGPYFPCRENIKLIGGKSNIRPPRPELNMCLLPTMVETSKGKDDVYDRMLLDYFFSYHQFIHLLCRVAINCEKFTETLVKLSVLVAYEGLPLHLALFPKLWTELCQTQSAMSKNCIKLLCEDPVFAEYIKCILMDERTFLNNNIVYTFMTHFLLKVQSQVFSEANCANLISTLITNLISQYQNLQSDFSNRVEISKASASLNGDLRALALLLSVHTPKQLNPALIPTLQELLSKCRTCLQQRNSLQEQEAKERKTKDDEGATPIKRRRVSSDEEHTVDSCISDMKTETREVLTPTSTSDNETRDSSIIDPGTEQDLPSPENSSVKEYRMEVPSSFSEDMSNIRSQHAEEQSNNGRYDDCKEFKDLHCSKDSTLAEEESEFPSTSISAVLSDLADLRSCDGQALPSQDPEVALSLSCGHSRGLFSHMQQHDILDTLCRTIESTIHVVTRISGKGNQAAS

Cc1conc1C1CN(C(=O)CCl)C1
inactive: USP34 -0.684 | USP36 -0.258 | USP38 -0.799 | USP39 0.247 | USP4 -0.913

From the supplement of paper PMC11732987, “Enantioselective OTUD7B fragment discovery through chemoproteomics screening and high-throughput optimisation” (Communications Chemistry, 2025)
